# Assay results published in PubChem BioAssay (NCATS).
# Records with an inconclusive call do not appear. A call without a number means that no potency is given here. A number with no mark means an inactive call. The source made the active and inactive calls. Calls follow the shape of the dose curve; as a rule, active = well fitted curve in the direction sought with a large enough effect; inconclusive = small, poorly fitted or top-dose-only effect, or another doubt; inactive = no such curve, though single readings can be large; an effect the other way counts as inactive or inconclusive.
# Tests used:
# [1] = target: Rap guanine nucleotide exchange factor 3 (Homo sapiens) (UniProt O95398); assay: Confirmatory qHTS for antagonist of cAMP-regulated guanine nucleotide exchange factor 3 (EPAC1) (AID 1645880); conditions: EPAC1 Rap1B-BODIPY-GDP exchange, fluorescence; activity, negative = inhibition: at 115 µM (top of the series); also: nearly all actives have a fitted effect of over 55% in size; also: potency is read from the fitted curve at half-maximal effect
# Outline: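 Released BODIPY-GDP fluoresces less than Rap1-bound BODIPY-GDP; the signal is followed at 480/540 nm at 5-min intervals over 30 min, after 5 min at room temperature. Reactions contain 100 nM EPAC1, 250 nM RAP1B-BODIPY-GDP and 50 uM GDP; results are normalized to ATA and DMSO.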
# [2] = target: Rap guanine nucleotide exchange factor 4 (Homo sapiens) (UniProt Q8WZA2); assay: Confirmatory qHTS for agonist of cAMP-regulated guanine nucleotide exchange factor 4 (EPAC2) (AID 1645884);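 also: nucleotide exchange releases bodipy-GDP from Rap1 and this lowers its fluorescence; nearly all actives have a fitted effect of over 65% in size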; also: potency is read from the fitted curve at half-maximal effect
# [3] = target: Rap guanine nucleotide exchange factor 4 (Homo sapiens) (UniProt Q8WZA2); assay: Confirmatory qHTS for antagonist of cAMP-regulated guanine nucleotide exchange factor 4 (EPAC2) (AID 1645885); also: nearly all actives have a fitted effect of over 25% in size; also: potency is read from the fitted curve at half-maximal effect
# [4] = target: Rap guanine nucleotide exchange factor 3 (Homo sapiens) (UniProt O95398); assay: Counterscreen qHTS for antagonist of cAMP-regulated guanine nucleotide exchange factor 3 (EPAC1) (AID 1645888)
# Outline: (§1)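 Rap1B–BODIPY-GDP (250 nM) with 50 uM GDP; compounds pin-transferred to 9.74 nM–152 uM final (activator) or from 7.32 nM upwards (inhibitor). Fluorescence Ex/Em 480/540 nm read at 5 and 30 min, then after adding cAMP or buffer, at room temperature.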
# [5] = target: Rap guanine nucleotide exchange factor 3 (Homo sapiens) (UniProt O95398); assay: Counterscreen qHTS for agonist of cAMP-regulated guanine nucleotide exchange factor 3 (EPAC1) (AID 1645889); also: nearly all actives have a fitted effect of over 40% in size; also: potency is read from the fitted curve at half-maximal effect
# Outline: as §1
# Chain of Rap guanine nucleotide exchange factor 4 (Homo sapiens) (Q8WZA2 whole entry, looked up): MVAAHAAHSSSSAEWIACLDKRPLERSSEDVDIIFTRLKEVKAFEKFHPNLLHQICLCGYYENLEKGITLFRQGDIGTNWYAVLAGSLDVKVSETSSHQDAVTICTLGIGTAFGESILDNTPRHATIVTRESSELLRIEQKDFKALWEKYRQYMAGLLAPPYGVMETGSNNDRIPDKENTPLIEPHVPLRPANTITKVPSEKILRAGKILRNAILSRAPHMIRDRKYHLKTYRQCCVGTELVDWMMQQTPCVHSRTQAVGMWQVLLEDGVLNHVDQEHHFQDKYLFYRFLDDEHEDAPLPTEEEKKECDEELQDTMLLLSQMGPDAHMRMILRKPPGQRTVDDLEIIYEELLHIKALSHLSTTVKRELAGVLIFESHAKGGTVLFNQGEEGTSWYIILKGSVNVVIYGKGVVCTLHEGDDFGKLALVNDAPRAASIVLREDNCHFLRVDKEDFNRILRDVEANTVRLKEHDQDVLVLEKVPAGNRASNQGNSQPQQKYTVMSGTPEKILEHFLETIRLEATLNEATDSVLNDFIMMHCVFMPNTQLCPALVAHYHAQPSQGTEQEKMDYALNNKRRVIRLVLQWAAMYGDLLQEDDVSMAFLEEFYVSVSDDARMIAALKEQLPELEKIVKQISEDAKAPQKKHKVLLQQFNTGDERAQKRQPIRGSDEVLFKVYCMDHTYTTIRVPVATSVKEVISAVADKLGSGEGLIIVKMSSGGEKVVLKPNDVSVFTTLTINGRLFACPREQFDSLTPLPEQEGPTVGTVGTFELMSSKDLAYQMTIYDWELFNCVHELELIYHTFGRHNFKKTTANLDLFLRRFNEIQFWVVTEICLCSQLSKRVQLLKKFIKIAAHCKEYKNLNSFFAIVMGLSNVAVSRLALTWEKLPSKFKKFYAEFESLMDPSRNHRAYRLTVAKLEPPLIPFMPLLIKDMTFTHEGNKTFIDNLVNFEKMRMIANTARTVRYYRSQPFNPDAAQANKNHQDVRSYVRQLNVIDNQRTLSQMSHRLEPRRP
# Chain of Rap guanine nucleotide exchange factor 3 (Homo sapiens) (O95398 whole entry, looked up): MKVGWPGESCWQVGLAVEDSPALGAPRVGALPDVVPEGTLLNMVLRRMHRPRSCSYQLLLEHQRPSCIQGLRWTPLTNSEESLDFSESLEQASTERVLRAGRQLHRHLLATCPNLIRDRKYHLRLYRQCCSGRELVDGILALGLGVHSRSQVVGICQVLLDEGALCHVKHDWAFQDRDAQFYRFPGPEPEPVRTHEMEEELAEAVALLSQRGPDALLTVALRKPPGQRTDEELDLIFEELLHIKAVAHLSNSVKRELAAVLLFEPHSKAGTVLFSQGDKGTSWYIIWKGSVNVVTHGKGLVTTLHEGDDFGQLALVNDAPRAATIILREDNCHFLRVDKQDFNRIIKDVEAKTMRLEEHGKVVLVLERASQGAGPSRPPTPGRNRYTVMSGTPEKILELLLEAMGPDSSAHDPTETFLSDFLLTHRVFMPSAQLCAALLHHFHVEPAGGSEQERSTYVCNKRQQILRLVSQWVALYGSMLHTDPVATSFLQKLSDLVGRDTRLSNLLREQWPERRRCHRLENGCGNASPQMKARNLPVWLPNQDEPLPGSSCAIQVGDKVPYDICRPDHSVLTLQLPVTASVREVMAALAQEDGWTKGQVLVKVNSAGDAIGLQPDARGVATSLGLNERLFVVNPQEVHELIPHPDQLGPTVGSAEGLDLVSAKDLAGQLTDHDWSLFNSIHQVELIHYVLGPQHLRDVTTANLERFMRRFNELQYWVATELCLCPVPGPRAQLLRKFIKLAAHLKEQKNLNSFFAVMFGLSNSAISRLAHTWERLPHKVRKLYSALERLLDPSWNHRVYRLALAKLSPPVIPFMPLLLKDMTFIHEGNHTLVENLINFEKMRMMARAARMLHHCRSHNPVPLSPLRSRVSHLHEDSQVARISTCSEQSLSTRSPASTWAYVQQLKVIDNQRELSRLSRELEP
Structure (SMILES),Potency [1],Potency [2],Potency [3],Potency [4],activation [2],"activity change, negative = inhibition [4]",activation [5],Potency [5]
CCOc1ccc2c(ccc(/C=C/c3cc(C)c4cccnc4c3O)[n+]2C)c1,60.1 µM (active),70.8 µM (active),42.6 µM (active),,,,,
CN1CCS/C1=C\C=C1/SC(=S)N(CC(=O)O)C1=O,inactive,79.4 µM (active),inactive,inactive,,,,
COc1cccc(-n2c(SCC(=O)Nc3ccc(F)cc3F)nc3c([nH]c4ccccc43)c2=O)c1,inactive,inactive,inactive,inactive,,,,
CCOC(=O)C1=C(C)N=c2s/c(=C\c3cccn3C)c(=O)n2C1c1cccc(OC)c1OC (stereo not given),inactive,,inactive,,"19.2% [at 17.1 µM, percent relative to cAMP agonist control]",-4.43% [at 30.8 µM],,
CC1CCN(c2ccc3c(c2)S(=O)(=O)c2cccc(C(=O)NCc4cccc(F)c4)c2C3=O)CC1,inactive,112 µM (active),inactive,inactive,,,,
O=S(=O)(NCC(c1ccco1)N1CCc2ccccc21)c1ccccc1 (stereo not given),inactive,,inactive,,"5.38% [at 17.1 µM, percent relative to cAMP agonist control]",-0.643% [at 30.8 µM],,
CN(C)c1ccc(C2C=C(c3ccc(Cl)cc3OC(F)F)Nc3ncnn32)cc1 (stereo not given),inactive,,inactive,,"4.39% [at 17.1 µM, percent relative to cAMP agonist control]",-14.7% [at 30.8 µM],,
O=C(COc1cccc(OC(F)F)c1)Nc1ccc(SC(F)F)cc1,inactive,,inactive,,"9.08% [at 17.1 µM, percent relative to cAMP agonist control]",8.28% [at 30.8 µM],,
COc1ccc(C(=O)/C=C/c2ccc(N(C)C)cc2)c(OC)c1,inactive,inactive,inactive,inactive,,,,
COC(=O)CC(NC(=S)NC(=O)c1ccccc1)c1ccc(Br)cc1 (stereo not given),inactive,inactive,inactive,inactive,,,,
CCOc1cc(/C=N/NC(=O)c2ccc(-c3csc(Nc4ccc(C)cc4)n3)cc2)ccc1OCC(=O)O,23.9 µM (active),inactive,inactive,inactive,,,,
O=S1(=O)NC(c2ccccc2)CC(CC2CCCCC2)O1 (stereo not given),inactive,,inactive,,"26.6% [at 17.1 µM, percent relative to cAMP agonist control]",-0.437% [at 30.8 µM],,
CCOc1ccccc1Oc1nc(C)nc2c1oc1ccccc12,inactive,inactive,inactive,inactive,,,,
O=C(N/N=C/c1cc(Cl)cc([N+](=O)[O-])c1O)NC12CC3CC(CC(C3)C1)C2,10.7 µM (active),inactive,inactive,inactive,,,,
COC(=O)c1cc2sc(Cl)cc2n1Cc1cc(C)ccc1C,inactive,inactive,inactive,inactive,,,,
CNC(=O)N(C1=NCC(C)(C)S1)c1ccc(F)c(Cl)c1,inactive,inactive,inactive,inactive,,,,
COC(=O)c1c(C)c2c(C)cc3ccccn3c-2c1C(=O)OC,inactive,,inactive,,"10.6% [at 17.1 µM, percent relative to cAMP agonist control]",9.53% [at 30.8 µM],,
CN(C)c1ccc(/C=C(\C#N)C(=O)c2ccccc2)cc1,inactive,,inactive,,"17.4% [at 17.1 µM, percent relative to cAMP agonist control]",15.5% [at 30.8 µM],,
COC(=O)c1ccccc1C(=O)c1cccc2ccccc12,inactive,inactive,inactive,inactive,,,,
COc1ccc(N=Cc2c(O)ccc3ccccc23)cc1,inactive,,inactive,,"6.9% [at 17.1 µM, percent relative to cAMP agonist control]",17.7% [at 30.8 µM],,
COc1ccc(Cl)cc1NC(=O)CN(C)C(C)C(=O)NC(=O)NC1CCCCC1 (stereo not given),inactive,inactive,inactive,inactive,,,,
COc1ccc(NC(=O)c2c(-c3ccccc3)c(-c3ccccc3)nn(C)c2=O)c(OC)c1,inactive,inactive,inactive,inactive,,,,
COC(=O)c1cc2oc(C)cc2n1Cc1cc(C)ccc1C,inactive,inactive,inactive,inactive,,,,
COc1ccc(OC)c(NC(=S)N2c3ccccc3CC2C)c1 (stereo not given),inactive,,inactive,,"12.4% [at 17.1 µM, percent relative to cAMP agonist control]",-17.1% [at 30.8 µM],,

Structure (SMILES),Potency [1],Potency [2],Potency [3],Potency [4],activation [2],"activity change, negative = inhibition [4]",activation [5],Potency [5]
COC(=O)c1ccc2nc(-c3ccccc3)c(Cc3cccc(F)c3)n2c1,inactive,,inactive,,"4.96% [at 17.1 µM, percent relative to cAMP agonist control]",10% [at 30.8 µM],,
Cc1ccc2nc(/C(C#N)=C\c3ccc(N4CCOCC4)o3)[nH]c2c1,inactive,,inactive,,"11.1% [at 17.1 µM, percent relative to cAMP agonist control]",15.8% [at 30.8 µM],,
COc1ccc(OC)c(/C=C/c2nc3ccccc3[nH]c2=O)c1,inactive,100 µM (active),75.7 µM (active),inactive,,,,
Cc1cccc(-c2nc3nc(C)cc(NCc4ccccc4Cl)n3n2)c1,inactive,inactive,inactive,inactive,,,,
CCOc1ccc(CCN2C(=O)C(=O)N([C@@H](CC(C)C)CN3CCC[C@@H]3CN3C(=O)C(=O)NC[C@@H]3Cc3ccccc3)C[C@@H]2CC(C)C)cc1,inactive,inactive,0.0953 µM (active),inactive,,,,
CCOc1ccc(NC(=O)/C(C#N)=C/c2ccc(N3CCCC3)c(C)c2)cc1,inactive,,inactive,,"3.1% [at 17.1 µM, percent relative to cAMP agonist control]",15.4% [at 30.8 µM],,
O=C(O)c1ccccc1NS(=O)(=O)c1ccc(NN=Cc2cccc(Cl)c2)c([N+](=O)[O-])c1,75.7 µM (active),inactive,inactive,inactive,,,,
O=C1CCC2CN3CCc4c([nH]c5ccccc45)C3CC2C1 (stereo not given),inactive,,inactive,,"-5.59% [at 17.1 µM, percent relative to cAMP agonist control]",2.15% [at 30.8 µM],,
O=C1c2cccc3c(N4CCCCC4)ccc(c23)C(=O)N1c1ccccc1O,inactive,,inactive,,"13.2% [at 17.1 µM, percent relative to cAMP agonist control]",-4.8% [at 30.8 µM],,
Cc1ccc(S(=O)(=O)C2(C(=O)Nc3ccc(Br)cc3)CC2)cc1,inactive,,inactive,,"6.34% [at 17.1 µM, percent relative to cAMP agonist control]",-6.73% [at 30.8 µM],,
CCOC(=O)C1CCCN(c2c(C(=O)c3ccccc3)cnc3ccc(OC)cc23)C1 (stereo not given),inactive,,inactive,,"6.11% [at 17.1 µM, percent relative to cAMP agonist control]",19.5% [at 30.8 µM],,
COc1ccc(OC)c(/C=C2\SC(=S)N(Cc3cccnc3)C2=O)c1,inactive,,inactive,,"3.3% [at 17.1 µM, percent relative to cAMP agonist control]",-3.11% [at 30.8 µM],,
COc1ccc(/C(O)=C/c2nc3ccccc3n(-c3ccccc3)c2=O)cc1,inactive,100 µM (active),75.7 µM (active),inactive,,,,
C=CCN1C(=O)c2cccc3c(N4CCCCC4)ccc(c23)C1=O,inactive,112 µM (active),inactive,inactive,,,,
CN(C)c1ccc(/C=C/C(=O)c2cccc(Br)c2)cc1,inactive,,inactive,,"-16% [at 17.1 µM, percent relative to cAMP agonist control]",21.2% [at 30.8 µM],,
CCOC(=O)/C(C#N)=C/c1ccc(N2CCN(Cc3ccccc3)CC2)cc1,inactive,,inactive,,"10.3% [at 17.1 µM, percent relative to cAMP agonist control]",16.8% [at 30.8 µM],,
COc1ccc(-c2ncccc2OC(=O)C23CC4CC(CC(C4)C2)C3)cc1OC,inactive,,inactive,,"1.83% [at 17.1 µM, percent relative to cAMP agonist control]",-6.96% [at 30.8 µM],,
Cc1ccc(S(=O)(=O)N2CCN(C(=O)c3ccc4c(c3)OCO4)CC2)cc1,inactive,,inactive,,"0.378% [at 17.1 µM, percent relative to cAMP agonist control]",-2% [at 30.8 µM],24.8% [at 30.8 µM],
Cc1ccccc1-n1c(O)c(/C=C/C=Nc2ccccc2)c(=O)[nH]c1=O,inactive,112 µM (active),inactive,inactive,,,,39.8 µM (active)
Nc1ccccc1Oc1ccc2ccccc2c1,inactive,inactive,inactive,inactive,,,,
COc1ccc(NC(=O)/C(C#N)=C\c2ccc(OCc3ccc(C(=O)O)cc3)c(OC)c2)cc1,67.5 µM (active),inactive,inactive,inactive,,,,inactive
Nc1c(C(=O)C2CC2)sc2nc(-c3cccs3)cc(C(F)(F)F)c12,inactive,100 µM (active),75.7 µM (active),inactive,,,,
O=C(NN=Cc1c(O)ccc2ccccc12)c1ccncc1,inactive,,inactive,,"6.24% [at 17.1 µM, percent relative to cAMP agonist control]",4.58% [at 30.8 µM],,
